Inconclusive results are not listed. Activity calls are given as the source filed them. Unless noted, the call rests on the fitted dose curve; in most records, active means well fitted curve in the direction sought with a large enough effect in the repeat runs; inconclusive means weak or mixed curves; inactive means no such curve, though single readings can be large; an effect the other way counts as inactive or inconclusive. Non-standard residues stand in square brackets, D forms with d. Residues, ends and D or L forms follow the SMILES beside them. *: point of attachment. Sta = CC(C)C[C@H](N)[C@@H](O)CC(=O)O; Isovaleryl = CC(C)CC(=O)*
How the values were obtained:
[1] = qHTS assay to identify small molecule HDAC inhibitors - cell viability counter screen (AID 1259365); further: series mostly up to about 92 µM; nearly all actives have a fitted effect of over 50% in size
Outline: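 After overnight seeding at 1,500 cells per well, wild-type HCT-116 cultures took up compounds in DMSO for 2hr at 37 C. Viable cell content came from luminescence with CellTiter-Glo.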

[2] = qHTS assay to identify small molecule antagonists of the sonic hedgehog signaling (Shh) pathway - cell viability counter screen (AID 1259367); further: nearly all actives have a fitted effect of over 55% in size
Outline: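 NIH/3T3-derived Gli1-Luc reporter cells, 2,000/well, plated 4 hr before compound addition, then stimulated with conditioned medium for 24 hr at 37C. Viability measured in the same wells by CellTiter-Fluor fluorescence, reagent added at 23 hr for 1 hr.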

[3] = qHTS assay to identify small molecule agonists of the sonic hedgehog signaling (Shh) pathway (AID 1259368; calls by dose curve; further: series mostly up to about 92 µM; nearly all actives have a fitted effect of over 15% in size)
Outline: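 NIH/3T3-derived 3T3Gli1-Luc cells carrying a stably integrated Gli1 response element–firefly luciferase reporter were plated, left 4 hr at 37 C, then given compounds in DMSO for 24 hr. Luminescence was read 30 min after adding luciferase reagent.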

[4] = qHTS assay to identify small molecule antagonists of the sonic hedgehog signaling (Shh) pathway (AID 1259369; calls by dose curve; further: nearly all actives have a fitted effect of over 45% in size)
Outline: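 NIH/3T3-derived 3T3Gli1-Luc cells with stably integrated Gli1-Luc reporter were preincubated 4hr at 37 C, then given compounds in DMSO plus Shh conditioned medium and incubated 24hr. Firefly luciferase luminescence read after 30min reagent at room temperature.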

[5] = qHTS assay to identify small molecule agonists of the androgen receptor (AR) signaling pathway in the presence of an antagonist - cell viability counter screen (AID 1259379); further: series mostly up to about 92 µM; nearly all actives have a fitted effect of over 25% in size
Outline: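 MDA-kb2 human breast carcinoma cells (stable MMTV-luciferase, AR/GR responsive) were seeded 3,000 cells/well, pre-incubated 5 hr at 37C without CO2, then given 3.0uM nilutamide and compounds at 15 concentrations for 16 hr. Viability was read by CellTiter-Fluor fluorescence.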

[6] = qHTS assay to identify small molecule agonists of the estrogen receptor beta (ER-beta) signaling pathway - cell viability counter screen (AID 1259380); further: nearly all actives have a fitted effect of over 30% in size
Outline: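 ER-beta-UAS-bla HEK293T cells in medium with 2% charcoal-stripped FBS were preincubated 6 hr at 37C, dosed with compound in DMSO for 16 hr, then after the bla read, CellTiter-Glo was added for 30 min at room temperature; luminescence recorded.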

[7] = target: Androgen receptor (Homo sapiens) (UniProt P10275); assay: qHTS assay to identify small molecule agonists of the androgen receptor (AR) signaling pathway in the presence of an antagonist (AID 1259381; calls by dose curve; further: nearly all actives have a fitted effect of over 15% in size)
Androgen receptor (Homo sapiens), sequence (P10275 whole entry, looked up): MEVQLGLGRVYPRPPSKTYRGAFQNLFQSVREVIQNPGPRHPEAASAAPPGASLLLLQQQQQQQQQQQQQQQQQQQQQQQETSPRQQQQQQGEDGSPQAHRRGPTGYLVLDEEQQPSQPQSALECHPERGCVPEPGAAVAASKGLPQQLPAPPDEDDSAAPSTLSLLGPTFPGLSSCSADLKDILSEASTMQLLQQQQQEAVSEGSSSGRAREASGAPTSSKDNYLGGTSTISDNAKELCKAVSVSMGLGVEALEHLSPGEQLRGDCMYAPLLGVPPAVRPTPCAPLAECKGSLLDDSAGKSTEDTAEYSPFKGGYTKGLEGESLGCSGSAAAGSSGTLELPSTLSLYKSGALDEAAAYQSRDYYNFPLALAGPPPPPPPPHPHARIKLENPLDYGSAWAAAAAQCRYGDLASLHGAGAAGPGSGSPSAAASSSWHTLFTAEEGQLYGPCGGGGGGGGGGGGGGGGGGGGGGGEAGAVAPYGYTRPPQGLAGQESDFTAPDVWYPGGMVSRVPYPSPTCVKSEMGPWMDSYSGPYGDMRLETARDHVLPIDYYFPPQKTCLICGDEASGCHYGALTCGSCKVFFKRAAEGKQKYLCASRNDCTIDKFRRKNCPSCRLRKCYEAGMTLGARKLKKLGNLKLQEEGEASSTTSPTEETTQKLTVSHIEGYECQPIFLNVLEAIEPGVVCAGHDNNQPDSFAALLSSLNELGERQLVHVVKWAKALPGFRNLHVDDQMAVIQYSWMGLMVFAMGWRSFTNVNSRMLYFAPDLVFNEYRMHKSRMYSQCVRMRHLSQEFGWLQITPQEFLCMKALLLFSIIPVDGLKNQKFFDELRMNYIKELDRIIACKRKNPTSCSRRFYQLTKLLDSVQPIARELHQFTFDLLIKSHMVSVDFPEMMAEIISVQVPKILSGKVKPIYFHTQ
Outline: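 MDA-kb2 human breast carcinoma cells carrying an MMTV-luciferase reporter (AR- and GR-responsive) were treated with compounds at 15 concentrations plus 3.0uM final nilutamide for 16hr at 37C without CO2; luminescence was read after ONE-Glo addition.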

[8] = qHTS assay to identify small molecule agonists of the sonic hedgehog signaling (Shh) pathway - cell viability counter screen (AID 1259366); further: nearly all actives have a fitted effect of over 50% in size
Outline: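 Same-well cytotoxicity read. Gli1-Luc reporter 3T3 cells; compounds 24hr, 37C/5% CO2; CellTiter-Fluor fluorescence.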

[9] = target: Estrogen receptor beta (Homo sapiens) (UniProt Q92731); assay: qHTS assay to identify small molecule agonists of the estrogen receptor beta (ER-beta) signaling pathway (AID 1259377; active means well fitted activation curve with a large enough effect in the signal ratio in the repeat runs, not every such curve was filed as active; the % refers to the signal ratio)
Estrogen receptor beta (Homo sapiens), sequence (Q92731 whole entry, looked up): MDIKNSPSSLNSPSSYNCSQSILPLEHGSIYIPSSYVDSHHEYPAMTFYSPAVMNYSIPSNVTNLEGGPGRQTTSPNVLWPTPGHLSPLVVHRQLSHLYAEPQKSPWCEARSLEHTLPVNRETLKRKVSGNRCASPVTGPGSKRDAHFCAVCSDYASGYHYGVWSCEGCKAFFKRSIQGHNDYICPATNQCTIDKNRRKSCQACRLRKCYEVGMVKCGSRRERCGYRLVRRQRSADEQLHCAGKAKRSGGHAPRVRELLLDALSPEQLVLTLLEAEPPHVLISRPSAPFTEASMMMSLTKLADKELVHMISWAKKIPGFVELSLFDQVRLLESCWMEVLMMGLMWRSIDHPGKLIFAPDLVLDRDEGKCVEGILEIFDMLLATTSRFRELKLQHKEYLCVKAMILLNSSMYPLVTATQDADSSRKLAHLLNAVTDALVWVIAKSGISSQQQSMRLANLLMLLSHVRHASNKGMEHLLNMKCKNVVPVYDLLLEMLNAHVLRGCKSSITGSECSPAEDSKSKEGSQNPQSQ
Outline: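 Read-out: beta-lactamase FRET fluorescence. Cell line: ER-beta-UAS-bla HEK293T in 2% charcoal-stripped FBS. Exposure: 16 hr at 37C. Substrate step: 2 h at room temperature.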

[10] = target: Estrogen receptor beta (Homo sapiens) (UniProt Q92731); assay: qHTS assay to identify small molecule antagonists of the estrogen receptor beta (ER-beta) signaling pathway (AID 1259378; active means well fitted inhibition curve with a large enough effect in the signal ratio in the repeat runs, not every such curve was filed as active; the % refers to the signal ratio)
Outline: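 ER-beta-UAS-bla HEK293T cells in 2% charcoal-stripped FBS medium treated with compound plus 1nM final 17-beta-estradiol for 16 hr at 37C. Beta-lactamase reporter read by FRET substrate fluorescence after 2 hours at room temperature.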

Measured: Potency

N#Cc1ccccc1C#N
not listed: [8] | [9] | [10]
inactive: all other assays above

CC(CN1CC(=O)NC(=O)C1)N1CC(=O)NC(=O)C1 (centres undefined)
not listed: [2] | [4]
inactive: all other assays above

O=C[C@@H](O)[C@H](O)[C@H](O)CO
not listed: [8]
inactive: all other assays above

CC[C@@]1(c2ccccc2)NC(=O)N(C)C1=O
not listed: [7] | [8]
inactive: all other assays above

CCCCCCCCCCCC(C)=O
not listed: [7] | [8]
inactive: all other assays above

CNC(=O)c1c(I)c(NC(C)=O)c(I)c(C(=O)O)c1I
not listed: [7] | [8]
inactive: all other assays above

CC(C)c1cc(C(C)C)cc(C(C)C)c1
not listed: [7] | [8]
inactive: all other assays above

CCO[Si](CC(C)C)(OCC)OCC
not listed: [1] | [6] | [7]
inactive: all other assays above

CN1C(CCl)Nc2cc(Cl)c(S(N)(=O)=O)cc2S1(=O)=O (centres undefined)
not listed: [7] | [8]
inactive: all other assays above

CC(=O)OC1CCC(C(C)(C)C)CC1 (centres undefined)
not listed: [2] | [9] | [10]
inactive: all other assays above

CC1=C(O)C(=O)CO1
not listed: [7] | [8]
inactive: all other assays above

CCCCCCCCC1CO1 (centres undefined)
not listed: [8]
inactive: all other assays above

COc1ccc2cc(CCC(C)=O)ccc2c1
not listed: [7] | [8]
inactive: all other assays above

C=CC(=O)OCCOCCOCC
not listed: [2] | [4] | [7]
inactive: all other assays above

CC(C)(C)C(=O)NCCCC(=O)O
inactive: [1] | [2] | [3] | [5] | [6]

CCOC(=O)CC
inactive: [1] | [3] | [4] | [9] | [5]

CC(O)CCCCn1c(=O)c2c(ncn2C)n(C)c1=O (centres undefined)
inactive: [1] | [2] | [3] | [4] | [5] | [6]

OCCC(F)(F)C(F)(F)C(F)(F)C(F)(F)C(F)(F)C(F)(F)F
inactive: [1] | [3] | [9] | [10] | [5] | [6]

CCCC[O][Al]([O]CCCC)[O]CCCC
inactive: [1] | [2] | [3] | [4] | [5] | [6]

CCCCC(CC)CCC(CC(C)C)OS(=O)(=O)O (centres undefined)
not listed: [7] | [8]
inactive: all other assays above

CCCC(=O)OC
not listed: [1] | [7]
inactive: all other assays above

CC/C=C\CCOC(=O)c1ccccc1
inactive: [1] | [3] | [4] | [5] | [6] | [7]

Nc1ccc(C(=O)NCC(=O)O)cc1
not listed: [7] | [8] | [10]
inactive: all other assays above

N#Cc1cc(NC(=O)C(=O)O)c(Cl)c(NC(=O)C(=O)O)c1
inactive: [1] | [3] | [5] | [7]

CC(C)CC(=O)N[C@H](C(=O)N[C@H](C(=O)N[C@@H](CC(C)C)[C@@H](O)CC(=O)N[C@@H](C)C(=O)N[C@@H](CC(C)C)[C@@H](O)CC(=O)O)C(C)C)C(C)C (Isovaleryl-VV[Sta]A[Sta]-OH)
inactive: [1] | [2] | [3] | [4] | [5] | [6]

CCCCCCCCCCCCCC(=O)OCC
inactive: [1] | [2] | [3] | [4] | [5]

O=C(O)P(=O)(O)O
inactive: [1] | [2] | [3] | [4] | [5] | [6]

Cc1nnc(C(=O)NC(C)(C)c2nc(C(=O)NCc3ccc(F)cc3)c(O)c(=O)n2C)o1
not listed: [7] | [8]
inactive: all other assays above

C=CCON/C(CCC)=C1\C(=O)CC(C)(C)C(C(=O)OC)=C1O
not listed: [7] | [8]
inactive: all other assays above

— PubChem BioAssay (Tox21)
